Screens from PubChem.
Sampled rows, rich in hits. Any-hit rate of the full collection: about 0.42%.
Tb PFK inh-1: inhibitors of T. brucei phosphofructokinase. 330,000 tested, 0.17% active. T. brucei PFK, ADP-Glo luminescence. Potency, µM (doses to about 57.5 µM), hits mostly inhibitors. O15648; also: nearly all actives have a fitted effect of over 60% in size
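Compounds were pin-transferred as a titration series up to 57 uM into substrate buffer (0.5 mM F6P, 0.1 mM ATP, pH 8.0), then 1.25 nM PFK was added and reactions ran 45 min before ADP-Glo detection.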
PGK inhibitor: inhibitors of T. brucei phosphoglycerate kinase. P07378. PGK/GAPDH coupled, Kinase-Glo luminescence, 60 min. Potency, µM (series often up to 57.5 µM), hits mostly inhibitors. 380,000 tested, 0.043% active; also: nearly all actives have a fitted effect of over 60% in size
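Luminescent ATP detection (Kinase-Glo Plus) follows a 60-minute room-temperature incubation, with wells lacking PGK as controls. Buffer: 100 mM TEA (pH 7.6), 5 mM MgCl2, 0.01% Tween-20. Coupling enzyme GAPDH (100 nM final) supplies unstable 1,3-BPG in-well.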
Chronic BCR inh: blocks chronic active B-cell receptor signaling; ABC-DLBCL IkBa-CBG/CBR reporter, luminescence ratio, 4 h; Potency, µM (titrated, usually from 46.1 µM), most hits filed as inhibitors; 340,000 tested, 0.05% active; AID 493014; active = well fitted inhibition curve with a large enough effect in the signal ratio, with a control signal flat, not every such curve was filed as active; inconclusive = small, poorly fitted or top-dose-only effect, or effect the other way, or a change in a side signal; the % refers to the signal ratio
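Doxycycline induced both beetle luciferases in TMD8 lymphoma cells; IKK-driven degradation limits the IkappaBalpha-fused green signal, while red luminescence normalises for cell number and nonspecific effects. Compounds tested up to 46 uM, 4 hrs.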
Pin1 inhibitor: inhibitors of human Pin1; Potency, µM (highest dose often 115 µM), hits mostly inhibitors; Q13526; Pin1 FP peptide displacement, HiFluor488, 10 min; 390,000 tested, 0.009% active; active = well fitted inhibition curve with a large enough effect in the polarisation, with a control signal flat, not every such curve was filed as active; inconclusive = small, poorly fitted or top-dose-only effect, or effect the other way, or a change in a side signal; inactive = no such curve, though single readings can be large or run the other way; the % refers to the polarisation
Target sequence (Q13526 whole entry, looked up): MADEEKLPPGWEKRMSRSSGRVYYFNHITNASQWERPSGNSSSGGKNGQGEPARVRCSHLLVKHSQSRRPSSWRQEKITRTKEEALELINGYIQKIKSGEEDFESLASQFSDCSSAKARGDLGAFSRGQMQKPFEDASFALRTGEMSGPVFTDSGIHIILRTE
B2AR arrestin: recruits beta-arrestin to the human beta2-adrenergic receptor; P07550; beta-arrestin recruitment to beta2AR, cell-based reporter; Potency, µM (top dose mostly 46.1 µM), actives largely listed as activators; 330,000 tested, 0.02% active; also: nearly all actives have a fitted effect of over 65% in size
Target sequence (P07550 whole entry, looked up): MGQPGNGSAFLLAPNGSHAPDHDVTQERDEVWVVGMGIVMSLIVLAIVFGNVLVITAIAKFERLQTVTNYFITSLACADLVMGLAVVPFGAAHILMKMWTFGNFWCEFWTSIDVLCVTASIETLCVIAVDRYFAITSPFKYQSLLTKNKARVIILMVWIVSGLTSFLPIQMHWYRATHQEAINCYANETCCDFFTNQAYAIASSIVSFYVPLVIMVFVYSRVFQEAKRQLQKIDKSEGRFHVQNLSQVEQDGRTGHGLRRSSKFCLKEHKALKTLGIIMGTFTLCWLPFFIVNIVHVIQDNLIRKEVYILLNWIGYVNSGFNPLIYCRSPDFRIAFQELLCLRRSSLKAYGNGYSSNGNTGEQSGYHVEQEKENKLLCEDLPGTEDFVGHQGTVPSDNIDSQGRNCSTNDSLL
GLS inhibitor: blocks human kidney-isoform glutaminase activity. O94925. Potency, µM (titrated, usually from 45.5 µM), hits mostly inhibitors. GLS enzymatic activity, qHTS titration. 410,000 tested, 0.21% active
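Two-point fluorescence kinetic (t0, 30 min RT) for hKGA; glutamate detected via glutamate oxidase–HRP–Amplex Red. Substrate: 1 mM L-glutamine solution; buffer 45 mM KH2PO4, pH 8.2.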
TbPFK ATP: Tb phosphofructokinase inhibition, orthogonal luminescence; AID 504636; 1,100 tested, 47% active; Potency, µM (series often up to 57.5 µM); Tb PFK enzyme, ATP depletion, Kinase-Glo Plus luminescence; shares compounds with Tb PFK inh-1; calls by dose curve; also: nearly all actives have a fitted effect of over 60% in size
Tb PFK inh-2: T. brucei PFK enzyme inhibition, hit validation | shares compounds with Tb PFK inh-1 | purified T. brucei PFK, ADP-Glo luminescence, 45 min | Potency, µM (titrated, usually from 57.5 µM), usual class: inhibitors | 1,100 tested, 41% active; also: nearly all actives have a fitted effect of over 60% in size
Hits are given with their value; . = inactive; ? = inconclusive; / = no result shown; [ ] = remark or other dose. Unless noted, calls follow the shape of the dose curve; as a rule, active = well fitted curve in the direction sought with a large enough effect; inconclusive = small, poorly fitted or top-dose-only effect, or another doubt; inactive = no such curve, though single readings can be large; an effect the other way counts as inactive or inconclusive.

SMILES	Tb PFK inh-1	PGK inhibitor	Chronic BCR inh	Pin1 inhibitor	B2AR arrestin	GLS inhibitor	TbPFK ATP	Tb PFK inh-2
O=C1NC(=O)C(=Cc2ccc(Sc3ccccc3)o2)C(=O)N1	.	.	?	?	.	?	/	/
O=C(O)/C=C\C(=O)Nc1ccc(N2CCN(c3ccc(Cl)c(Cl)c3)CC2)cc1	?	.	.	.	.	.	5.36µM	10.7µM
CCN(CC)c1ccc2nc3ccccc3[n+](CC)c2c1	15µM	?	?	.	.	.	.	?
COc1cc(O)cc2cc3c(c(O)c12)C(=O)CC(C)(O)O3 (configuration not stated)	.	.	?	?	.	.	/	/
COc1ccc(OCC(=O)OCC(=O)Nc2ccc3[nH]c(=O)[nH]c3c2)cc1	30µM	.	.	.	.	.	?	?
O=C(Nc1ccccc1-c1ccc(Cl)cc1)c1cccnc1Cl	/	/	/	/	/	.	/	/
CC[C@]1(O)CC[C@H]2[C@@H]3CCC4=CCCC[C@@H]4[C@H]3CC[C@@]21C	/	/	/	/	/	.	/	/
CC12CCC3C4CCC(=O)C(O)=C4CCC3C1CCC2OC(=O)CCC1CCCC1 (configuration not stated)	/	/	/	/	/	.	/	/
COc1cccc2c1NC(C(=O)O)C1CC=CC21 (configuration not stated)	?	?	.	/	.	2.8µM	?	?
Cc1cc(C)c2c(=O)n(CC(=O)NC3CCCC3)sc2n1	6µM	.	?	.	.	.	?	5.4µM
O=C(Cc1cccc2ccccc12)Nc1cc(C(=O)O)cc(C(=O)O)c1	8.5µM	.	.	.	.	.	1.9µM	?
O=P(O)(O)c1ccccc1OCCOCCOCCOCCOc1ccccc1P(=O)(O)O	.	.	?	?	.	.	/	/
CCOc1ccc(NC(=O)c2c(O)[nH]c(=O)[nH]c2=O)cc1	/	.	/	.	/	.	/	/
Nc1nc(SCc2ccc(Cl)c(Cl)c2)n[nH]1	13µM	.	?	.	.	.	9.5µM	13µM
CC[n+]1c(C)sc2cc(C)ccc21	?	.	?	.	.	.	.	.
Cc1ccc(O)c(-c2cc(-c3ccc(F)cc3)no2)c1	.	.	?	.	.	.	/	/
O=C(COc1ccc([N+](=O)[O-])cc1)Nc1cc(C(=O)O)cc(C(=O)O)c1	?	.	?	.	.	.	13µM	27µM
CCOC(=O)c1c(NC(=O)C2C3C=CC(C3)C2(C)C(=O)O)sc2c1CCCC2 (configuration not stated)	?	?	?	.	.	.	?	26.9µM
Oc1ccc2c3c1O[C@H]1[C@@H](O)C=CC4[C@@H](C2)NCC[C@@]341 (some centres not stated)	/	/	/	/	/	.	/	/
CN(C)c1ccc(/C=C/[N+](=O)[O-])cc1	.	.	.	.	.	.	/	/
O=C1NC(=S)S/C1=C/c1ccc(N2CCOCC2)o1	27µM	.	?	?	.	.	.	.
CCOC(=O)c1cccc(NC(=O)NCc2ccc3c(c2)CCN3C(=O)c2ccccc2)c1	/	.	/	.	/	.	/	/
Cn1ccsc1=NC(=O)c1ccc(S(C)(=O)=O)c([N+](=O)[O-])c1	.	.	?	.	.	.	/	/
CCc1nn2c(=O)cc(N3CCN(C)CC3)nc2s1	/	/	/	.	/	/	/	/
COc1cccc(NC(=O)c2cc(-c3ccc(C)o3)nc3ccccc23)c1	?	.	.	.	.	.	?	?
SMILES	Tb PFK inh-1	PGK inhibitor	Chronic BCR inh	Pin1 inhibitor	B2AR arrestin	GLS inhibitor	TbPFK ATP	Tb PFK inh-2
CNc1ccc2nc3ccccc3[n+](C)c2c1	.	.	?	?	.	.	/	/
CCC(C)c1ccc(NC(=O)Nc2cccnc2)cc1 (configuration not stated)	.	.	?	.	.	.	/	/
CN[C@H]1C[C@@H](N)[C@H](O)[C@@H](O[C@@H]2O[C@H](CO)[C@H](O)[C@@H]3O[C@]4(O[C@@H]23)O[C@H]([C@@H](N)CO)[C@H](O)[C@@H](O)[C@H]4O)[C@@H]1O	/	/	/	/	/	.	/	/
Oc1ccc(O)c(Cc2nc3ccccc3s2)c1	30µM	.	?	.	.	?	24µM	?
COc1ccc2cc1Oc1ccc(cc1)C[C@H]1c3cc(c(OC)cc3CCN1C)Oc1c(OC)c(OC)cc3c1[C@@H](C2)N(C)CC3	.	.	.	.	.	.	/	/
COc1ccc(OC)c2c1C(=O)C(Cl)=C(Cl)C2=O	1.2µM	.	?	?	.	.	0.338µM	0.675µM
CCc1nn2c(=O)c(C)c(N3CCNCC3)nc2s1	/	/	/	.	/	/	/	/
CCCC(C)c1nnc(NC(=O)c2cc(C(=O)OC)cc([N+](=O)[O-])c2)s1 (configuration not stated)	24µM	.	.	.	.	.	6.7µM	15µM
Cc1ccc(-n2nc3c(N4CCC(C(=O)NCCc5ccccc5)CC4)nnc(C)c3c2C)cc1	/	.	/	.	/	.	/	/
CCOc1ccc(C(=O)Nc2ccc3nc(SCCOc4ccccc4)sc3c2)cc1	/	.	/	?	/	.	/	/
O=c1[nH]cnc2[nH]cc(CN3CCCCC3)c12	/	/	/	/	/	.	/	/
CCCOC(=O)Cc1ccc(OCC(=O)N(CC)CC)c(OC)c1	/	/	/	/	/	.	/	/
C/C(=C\c1csc(C)n1)[C@@H]1C[C@@H]2O[C@]2(C)CCC[C@H](C)[C@H](O)[C@@H](C)C(=O)C(C)(C)[C@@H](O)CC(=O)O1	/	/	/	/	/	.	/	/
CCc1nnc(NC(=O)c2cc(-c3ccc(C)o3)nc3ccccc23)s1	4.78µM	.	.	.	.	.	4.78µM	6.75µM
CN1CCN(S(=O)(=O)c2ccc(NC(=O)Cc3ccc([N+](=O)[O-])cc3)cc2)CC1	16.9µM	.	.	.	.	.	6.01µM	12µM
Cc1cccc(C(=O)Nc2ccc3c(c2)C(=O)NC3=O)c1	?	.	?	.	.	.	?	30.1µM
O=c1[nH]c(=S)n(Cc2ccco2)c(O)c1C=NCc1cccs1	?	.	.	?	.	.	?	.
O=c1[nH]c(=O)n(Cc2ccco2)c(O)c1C=NCc1cccs1	/	.	/	.	/	.	/	/
CCOP(=O)(OCC)c1nc(-c2ccc(F)cc2)oc1NCc1ccccc1	.	.	.	?	.	.	/	/
Cc1nc([N+](=O)[O-])c(Br)n1Cc1ccc(Cl)c(Cl)c1	21.3µM	.	?	.	.	.	?	?
